Where “and” joins values, the source holds several entries; their conditions need not be identical. Equal values may be shown once. Results filed as inconclusive are left out. Some structures have more than one record in an assay (separate samples or runs), and their calls can disagree. Calls of active or inactive are those of the source. How the source made its calls, unless noted: active means hit-call score of the fitted dose curve at least 0.9, where 1 is the maximum; inactive means score below 0.9.
Experiments:
[1] = BSK_3C_uPAR: BioMAP Diversity Plus: 3C Assay for Urokinase-type plasminogen activator receptor (uPAR) Biomarker Activity (AID 2282998); details: BioMAP 3C HUVEC, uPAR biomarker ELISA; actives raise or lower the signal
Summary of the method: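 Readout: ELISA for surface uPAR. System: human umbilical vein endothelial primary cells, 24 h after chemical exposure. Analysis: bidirectional fit, DMSO baseline.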

[2] = BSK_3C_VCAM1: BioMAP Diversity Plus: 3C Assay for Vascular cell adhesion molecule 1 (VCAM1) Biomarker Activity (AID 2282999); details: BioMAP 3C HUVEC, VCAM1 ELISA, cytokine-stimulated; actives raise or lower the signal
Summary of the method: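 Human umbilical vein endothelial cells were dosed with compound for 24 h, after which cell-surface VCAM-1 was quantified by ELISA. Bidirectional curve fitting used DMSO as negative control and activity baseline.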

[3] = BSK_4H_Eotaxin3: BioMAP Diversity Plus: 4H Assay for Eotaxin 3 Biomarker Activity (AID 2283000); details: primary human endothelial cells (HUVEC); actives raise or lower the signal
Summary of the method: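 Chemicals were added to human umbilical vein endothelium cultures, and Eotaxin-3 was quantified by ELISA at 24 h. Values were derived by bidirectional fitting with DMSO serving as negative control and activity baseline.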

[4] = target: human Peroxisome Proliferator-activated Receptor delta (PPARd), PPARD (gene 5467) (UniProt Q03181); assay: ATG_PPARd_TRANS: Attagene TRANS-FACTORIAL HepG2 Assay for human Peroxisome Proliferator-activated Receptor delta (PPARd) (AID 2283002; active means hit-call score of the fitted dose curve at least 0.9, where 1 is the maximum)
Summary of the method: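 Measured quantity: GAL4-UAS reporter transcript induction in HepG2 after 24 h chemical dosing, with NR-Gal4 chimeras supplied by transient transfection. Detection by RT-PCR and capillary electrophoresis; upward fit against DMSO.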

[5] = read-out: Intercellular Adhesion Molecule 1 (ICAM1), ICAM1 (gene 3383); assay: BSK_3C_ICAM1: BioMAP Diversity Plus: 3C Assay for Intercellular Adhesion Molecule 1 (ICAM1) Biomarker Activity (AID 2283003); details: primary human endothelial cells (HUVEC); actives raise or lower the signal
Summary of the method: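 Human vascular endothelial primary cells, 3C conditions, 24 h treatment. ICAM-1 by ELISA.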

[6] = BSK_3C_Proliferation: Cell Proliferation Assessment in the BioMAP Diversity Plus: 3C Assay (AID 2283006); details: primary human endothelial cells (HUVEC);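 on AC50: potency may reflect either rise or fall in cell number versus DMSO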
Summary of the method: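 Proliferation of human vascular endothelial primary cells after 48 h dosing, quantified as SRB-stained protein at 560 nm relative to DMSO.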

[7] = target: Nuclear receptor subfamily 1 group I member 2 (Homo sapiens) (UniProt O75469); assay: ATG_PXR_TRANS: Attagene TRANS-FACTORIAL HepG2 Assay for human Pregnane X Receptor (PXR) (AID 2283008; active means hit-call score of the fitted dose curve at least 0.9, where 1 is the maximum)
Summary of the method: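 Fluorescence intensity of FAM-labelled, HpaI-digested reporter amplicons, separated by capillary electrophoresis, quantifies induction. HepG2 cells with PXR-Gal4 trans-reporter system were exposed 24 h; DMSO defines baseline.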

[8] = target: human RAR-related Orphan Receptor beta (RORb), RORB (gene 6096) (UniProt Q92753); assay: ATG_RORb_TRANS: Attagene TRANS-FACTORIAL HepG2 Assay for human RAR-related Orphan Receptor beta (RORb) (AID 2283010; active means hit-call score of the fitted dose curve at least 0.9, where 1 is the maximum)
Summary of the method: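 In this TRANS-format test, human HepG2 cells express chimeric NR-Gal4 fusion proteins driving GAL4-UAS reporters. After 24 h dosing, reporter transcripts are measured by fluorescent RT-PCR/capillary electrophoresis, with DMSO as negative control.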

[9] = target: human RAR-related Orphan Receptor gamma (RORg), RORC (gene 6097) (UniProt P51449); assay: ATG_RORg_TRANS: Attagene TRANS-FACTORIAL HepG2 Assay for human RAR-related Orphan Receptor gamma (RORg) (AID 2283011; active means hit-call score of the fitted dose curve at least 0.9, where 1 is the maximum)
Summary of the method: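 First, HepG2 liver cells were transfected with GAL4-UAS-driven reporter constructs and the RORg-Gal4 fusion. Next, they were treated with chemical for 24 h. Finally, reporter mRNA was quantified by RT-PCR and capillary electrophoresis, with upward activity fitted against DMSO.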

[10] = target: Retinoic acid receptor RXR-alpha (Homo sapiens) (UniProt P19793); assay: ATG_RXRa_TRANS: Attagene TRANS-FACTORIAL HepG2 Assay for human Retinoid X Receptor alpha (RXRa) (AID 2283012; active means hit-call score of the fitted dose curve at least 0.9, where 1 is the maximum)
Summary of the method: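 Cells (HepG2) carried transiently transfected GAL4-responsive reporter units. Following a 24 h chemical incubation, reporter mRNA induction was read via RT-PCR fragment analysis; DMSO served as negative control and baseline.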

[11] = target: human Retinoid X Receptor beta (RXRb), RXRB (gene 6257) (UniProt P28702); assay: ATG_RXRb_TRANS: Attagene TRANS-FACTORIAL HepG2 Assay for human Retinoid X Receptor beta (RXRb) (AID 2283013; active means hit-call score of the fitted dose curve at least 0.9, where 1 is the maximum)
Summary of the method: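 Multiplexed TRANS reporter assay in HepG2; 24 h dosing; reporter mRNA by RT-PCR/CE fluorescence; gain-of-signal relative to DMSO.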

[12] = read-out: E-selectin (Homo sapiens) (UniProt P16581); assay: BSK_3C_Eselectin: BioMAP Diversity Plus: 3C Assay for Eselectin Biomarker Activity (AID 2283015); details: primary human endothelial cells (HUVEC); actives raise or lower the signal
Summary of the method: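 ELISA read-out of E-selectin on endothelial monolayers after 24 h chemical treatment. Human umbilical vein primary cells served as the system, with DMSO defining baseline activity for bidirectional fitting.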

[13] = read-out: Interleukin-1 alpha (IL1a), IL1A (gene 3552); assay: BSK_BE3C_IL1a: BioMAP Diversity Plus: BE3C Assay for Interleukin-1 alpha (IL1a) Biomarker Activity (AID 2283016); details: primary human bronchial epithelial cells; actives raise or lower the signal
Summary of the method: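 Cultures of primary human bronchial epithelial cells receive test chemical. After 24 h, IL-1a is quantified by ELISA, while parallel wells are fixed in TCA and SRB-stained for total protein. Changes in either direction are fitted relative to DMSO.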

[14] = read-out: Human Leukocyte Antigen - DR isotype (HLADR), HLA-DRA (gene 3122); assay: BSK_3C_HLADR: BioMAP Diversity Plus: 3C Assay for Human Leukocyte Antigen - DR isotype (HLADR) Biomarker Activity (AID 2283019); details: primary human endothelial cells (HUVEC); actives raise or lower the signal
Summary of the method: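 ELISA readout of surface HLA-DR on human umbilical vein endothelium, taken 24 h after chemical treatment. Gain- and loss-of-signal were both fitted relative to DMSO.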

[15] = target: human Retinoic Acid Receptor beta (RARb), RARB (gene 5915) (UniProt P10826); assay: ATG_RARb_TRANS: Attagene TRANS-FACTORIAL HepG2 Assay for human Retinoic Acid Receptor beta (AID 2283004; active means hit-call score of the fitted dose curve at least 0.9, where 1 is the maximum)
Summary of the method: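 Transient transfection of HepG2 with multiple reporter units → chemical dosing, 24 h → total RNA isolation → RT with oligo(dT) → reporter-specific PCR, 6-FAM primer extension, HpaI digest → capillary electrophoresis. Positive direction vs DMSO control.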

[16] = target: Peroxisome proliferator-activated receptor gamma (Homo sapiens) (UniProt P37231); assay: ATG_PPARg_TRANS: Attagene TRANS-FACTORIAL HepG2 Assay for human Peroxisome Proliferator-activated Receptor-gamma (PPARg) (AID 2283007; active means hit-call score of the fitted dose curve at least 0.9, where 1 is the maximum)
Summary of the method: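 Transient transfection of HepG2 with GAL4-UAS-driven reporter units; chemical dosing 24 h; total RNA → oligo(dT) RT → PCR with reporter primers → 6-FAM primer extension → HpaI digest 2 h 37 C → capillary electrophoresis. Positive direction vs DMSO.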

[17] = target: human Thyroid Receptor alpha (THRa1), THRA (gene 7067) (UniProt P10827); assay: ATG_THRa1_TRANS: Attagene TRANS-FACTORIAL HepG2 Assay for human Thyroid Receptor alpha (THRa1) (AID 2283014; active means hit-call score of the fitted dose curve at least 0.9, where 1 is the maximum)
Summary of the method: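 Reporter transcript induction, read by capillary electrophoresis of 6-FAM-labelled RT-PCR products, reflects activity of a transfected THRa1-Gal4 fusion in HepG2 liver cells. Cells were dosed for 24 h; activity was fitted in the positive direction against DMSO.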

[18] = target: Retinoic acid receptor alpha (Homo sapiens) (UniProt P10276); assay: ATG_RARa_TRANS: Attagene TRANS-FACTORIAL HepG2 Assay for human Retinoic Acid Receptor alpha (RARa) (AID 2283005; active means hit-call score of the fitted dose curve at least 0.9, where 1 is the maximum;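 on AC50: potency for increased reporter signal meaning RARa activation over DMSO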)
Summary of the method: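 HepG2 cells transiently transfected with multiple reporter units expressing chimeric RARα-GAL4 fusion, with GAL4-UAS-driven reporters. After 24 h compound exposure, reporter mRNA induction quantified by RT-PCR and capillary electrophoresis with fluorescent labeling; gain-of-signal fitted relative to DMSO control.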

[19] = read-out: Monocyte Chemoattractant Protein-1 (MCP1), CCL2 (gene 6347); assay: BSK_3C_MCP1: BioMAP Diversity Plus: 3C Assay for Monocyte Chemoattractant Protein-1 (MCP1) Biomarker Activity (AID 2283017); details: primary human endothelial cells (HUVEC); actives raise or lower the signal
Summary of the method: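 ELISA read-out of MCP-1 from human umbilical vein endothelial cell cultures harvested 24 h post-dosing. Gain or loss of signal was fitted relative to DMSO.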

[20] = read-out: Monocyte Chemoattractant Protein-1 (MCP1), CCL2 (gene 6347); assay: BSK_4H_MCP1: BioMAP Diversity Plus: 4H Assay for Monocyte Chemoattractant Protein-1 (MCP1) Biomarker Activity (AID 2283018); details: primary human endothelial cells (HUVEC); actives raise or lower the signal
Summary of the method: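 Readout: MCP-1 ELISA on compound-treated HUVEC, sampled 24 h post-dosing. Baseline and negative control DMSO; bidirectional fit. Overt toxicity checked alongside by sulforhodamine B protein staining at time of biomarker measurement.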

Measured: AC50

Sequence of E-selectin (Homo sapiens) (P16581 whole entry, looked up): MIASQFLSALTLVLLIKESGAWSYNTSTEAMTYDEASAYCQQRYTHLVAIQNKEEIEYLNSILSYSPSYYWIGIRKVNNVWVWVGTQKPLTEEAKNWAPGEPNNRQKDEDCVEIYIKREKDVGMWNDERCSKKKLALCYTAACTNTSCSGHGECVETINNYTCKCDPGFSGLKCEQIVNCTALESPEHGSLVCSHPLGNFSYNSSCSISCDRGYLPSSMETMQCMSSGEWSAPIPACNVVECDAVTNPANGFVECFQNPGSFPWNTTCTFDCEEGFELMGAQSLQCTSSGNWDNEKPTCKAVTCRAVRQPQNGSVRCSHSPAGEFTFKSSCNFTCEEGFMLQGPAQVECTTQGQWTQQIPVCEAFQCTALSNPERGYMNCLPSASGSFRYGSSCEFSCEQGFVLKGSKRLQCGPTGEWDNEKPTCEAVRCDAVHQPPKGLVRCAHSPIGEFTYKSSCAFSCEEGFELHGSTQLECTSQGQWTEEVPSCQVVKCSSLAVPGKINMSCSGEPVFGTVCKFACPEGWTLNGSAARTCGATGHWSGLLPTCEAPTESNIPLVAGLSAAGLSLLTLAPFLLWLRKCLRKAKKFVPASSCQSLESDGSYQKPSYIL
Sequence of human Retinoic Acid Receptor beta (RARb), RARB (gene 5915) (P10826 whole entry, looked up): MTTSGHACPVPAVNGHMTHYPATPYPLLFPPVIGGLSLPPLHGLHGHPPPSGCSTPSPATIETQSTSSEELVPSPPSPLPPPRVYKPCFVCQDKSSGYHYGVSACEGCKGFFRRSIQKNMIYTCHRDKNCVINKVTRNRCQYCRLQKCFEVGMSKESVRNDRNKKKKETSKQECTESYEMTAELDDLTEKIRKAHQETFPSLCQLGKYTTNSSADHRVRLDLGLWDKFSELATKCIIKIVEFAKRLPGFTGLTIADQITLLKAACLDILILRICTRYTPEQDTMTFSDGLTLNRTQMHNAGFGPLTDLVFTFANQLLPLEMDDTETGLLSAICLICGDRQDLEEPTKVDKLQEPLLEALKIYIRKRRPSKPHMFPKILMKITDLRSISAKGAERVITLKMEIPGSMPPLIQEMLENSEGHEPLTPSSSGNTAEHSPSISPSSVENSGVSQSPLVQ
Sequence of human Retinoid X Receptor beta (RXRb), RXRB (gene 6257) (P28702 whole entry, looked up): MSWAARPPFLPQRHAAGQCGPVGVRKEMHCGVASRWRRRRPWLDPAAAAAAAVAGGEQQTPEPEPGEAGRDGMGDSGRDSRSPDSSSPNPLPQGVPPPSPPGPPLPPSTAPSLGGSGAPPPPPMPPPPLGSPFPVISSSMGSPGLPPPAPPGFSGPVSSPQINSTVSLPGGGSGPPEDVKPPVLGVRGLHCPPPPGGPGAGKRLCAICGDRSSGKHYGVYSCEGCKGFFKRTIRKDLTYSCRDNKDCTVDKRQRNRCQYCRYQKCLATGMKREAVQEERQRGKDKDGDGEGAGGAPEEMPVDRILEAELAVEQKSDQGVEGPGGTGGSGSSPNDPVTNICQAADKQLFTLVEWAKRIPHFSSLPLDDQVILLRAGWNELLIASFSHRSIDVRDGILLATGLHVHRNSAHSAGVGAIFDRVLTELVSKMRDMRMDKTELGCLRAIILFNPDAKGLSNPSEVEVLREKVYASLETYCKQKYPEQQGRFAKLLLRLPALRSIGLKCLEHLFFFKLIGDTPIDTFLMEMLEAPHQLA
Sequence of Nuclear receptor subfamily 1 group I member 2 (Homo sapiens) (O75469 whole entry, looked up, the tested form may be a part): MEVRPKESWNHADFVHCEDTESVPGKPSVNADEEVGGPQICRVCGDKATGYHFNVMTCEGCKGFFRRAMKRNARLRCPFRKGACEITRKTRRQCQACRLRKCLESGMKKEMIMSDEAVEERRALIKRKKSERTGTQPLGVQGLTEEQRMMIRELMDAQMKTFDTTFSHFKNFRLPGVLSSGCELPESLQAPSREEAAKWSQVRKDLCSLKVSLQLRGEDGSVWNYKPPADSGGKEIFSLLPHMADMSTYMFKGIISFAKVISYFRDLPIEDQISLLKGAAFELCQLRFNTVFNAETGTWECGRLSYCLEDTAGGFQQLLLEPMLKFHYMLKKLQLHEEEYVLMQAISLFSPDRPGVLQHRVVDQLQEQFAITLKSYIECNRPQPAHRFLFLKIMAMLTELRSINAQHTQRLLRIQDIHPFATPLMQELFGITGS
Sequence of Peroxisome proliferator-activated receptor gamma (Homo sapiens) (P37231 whole entry, looked up, the tested form may be a part): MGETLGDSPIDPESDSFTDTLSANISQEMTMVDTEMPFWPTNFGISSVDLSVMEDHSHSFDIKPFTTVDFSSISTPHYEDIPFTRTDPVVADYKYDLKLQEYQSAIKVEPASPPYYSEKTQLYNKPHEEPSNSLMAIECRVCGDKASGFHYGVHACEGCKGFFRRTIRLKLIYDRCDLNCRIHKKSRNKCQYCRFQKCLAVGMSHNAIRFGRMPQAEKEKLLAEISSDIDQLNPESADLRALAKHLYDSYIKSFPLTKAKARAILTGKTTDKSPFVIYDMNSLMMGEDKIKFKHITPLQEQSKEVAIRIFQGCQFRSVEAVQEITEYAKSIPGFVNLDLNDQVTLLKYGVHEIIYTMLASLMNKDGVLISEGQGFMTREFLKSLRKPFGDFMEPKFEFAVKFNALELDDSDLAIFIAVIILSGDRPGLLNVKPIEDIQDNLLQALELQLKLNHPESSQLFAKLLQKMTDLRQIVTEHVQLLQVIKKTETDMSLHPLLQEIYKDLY
Sequence of human Peroxisome Proliferator-activated Receptor delta (PPARd), PPARD (gene 5467) (Q03181 whole entry, looked up, the tested form may be a part): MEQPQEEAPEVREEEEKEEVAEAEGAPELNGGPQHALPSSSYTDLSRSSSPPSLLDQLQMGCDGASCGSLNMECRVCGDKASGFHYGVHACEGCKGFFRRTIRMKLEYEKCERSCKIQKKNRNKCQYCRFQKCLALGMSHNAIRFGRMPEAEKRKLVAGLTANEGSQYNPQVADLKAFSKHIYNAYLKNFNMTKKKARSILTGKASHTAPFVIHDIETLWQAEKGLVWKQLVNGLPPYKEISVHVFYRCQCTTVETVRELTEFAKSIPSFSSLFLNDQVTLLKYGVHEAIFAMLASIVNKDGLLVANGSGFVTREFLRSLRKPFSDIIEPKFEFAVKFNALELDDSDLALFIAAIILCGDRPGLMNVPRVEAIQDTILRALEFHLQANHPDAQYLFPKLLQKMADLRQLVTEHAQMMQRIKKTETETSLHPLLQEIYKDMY
Sequence of human RAR-related Orphan Receptor beta (RORb), RORB (gene 6096) (Q92753 whole entry, looked up, the tested form may be a part): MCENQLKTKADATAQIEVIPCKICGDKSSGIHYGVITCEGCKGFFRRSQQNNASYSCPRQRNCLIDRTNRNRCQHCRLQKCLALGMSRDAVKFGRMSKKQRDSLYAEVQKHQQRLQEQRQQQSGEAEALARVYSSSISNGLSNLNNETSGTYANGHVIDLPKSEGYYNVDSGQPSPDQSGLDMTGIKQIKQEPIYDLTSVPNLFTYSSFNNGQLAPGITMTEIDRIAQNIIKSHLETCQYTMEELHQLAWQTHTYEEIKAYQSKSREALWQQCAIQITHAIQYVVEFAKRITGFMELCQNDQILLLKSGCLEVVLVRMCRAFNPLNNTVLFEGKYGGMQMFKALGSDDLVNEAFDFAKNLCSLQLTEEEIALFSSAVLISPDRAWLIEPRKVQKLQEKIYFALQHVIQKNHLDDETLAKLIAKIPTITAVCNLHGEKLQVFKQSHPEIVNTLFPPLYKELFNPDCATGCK
Sequence of human RAR-related Orphan Receptor gamma (RORg), RORC (gene 6097) (P51449 whole entry, looked up, the tested form may be a part): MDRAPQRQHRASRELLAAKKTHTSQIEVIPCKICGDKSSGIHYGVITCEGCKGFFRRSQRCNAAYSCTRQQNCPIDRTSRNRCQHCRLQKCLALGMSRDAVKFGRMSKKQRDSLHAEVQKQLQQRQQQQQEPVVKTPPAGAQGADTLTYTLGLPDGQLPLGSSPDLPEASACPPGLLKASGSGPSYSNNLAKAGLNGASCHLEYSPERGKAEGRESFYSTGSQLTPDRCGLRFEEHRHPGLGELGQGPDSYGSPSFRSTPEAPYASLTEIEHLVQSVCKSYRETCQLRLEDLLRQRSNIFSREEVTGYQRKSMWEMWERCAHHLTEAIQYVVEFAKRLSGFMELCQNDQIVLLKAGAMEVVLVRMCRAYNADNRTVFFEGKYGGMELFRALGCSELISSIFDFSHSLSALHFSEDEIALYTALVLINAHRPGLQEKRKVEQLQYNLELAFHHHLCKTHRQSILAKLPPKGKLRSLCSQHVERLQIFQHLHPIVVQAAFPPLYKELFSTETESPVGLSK
Sequence of Retinoic acid receptor alpha (Homo sapiens) (P10276 whole entry, looked up, the tested form may be a part): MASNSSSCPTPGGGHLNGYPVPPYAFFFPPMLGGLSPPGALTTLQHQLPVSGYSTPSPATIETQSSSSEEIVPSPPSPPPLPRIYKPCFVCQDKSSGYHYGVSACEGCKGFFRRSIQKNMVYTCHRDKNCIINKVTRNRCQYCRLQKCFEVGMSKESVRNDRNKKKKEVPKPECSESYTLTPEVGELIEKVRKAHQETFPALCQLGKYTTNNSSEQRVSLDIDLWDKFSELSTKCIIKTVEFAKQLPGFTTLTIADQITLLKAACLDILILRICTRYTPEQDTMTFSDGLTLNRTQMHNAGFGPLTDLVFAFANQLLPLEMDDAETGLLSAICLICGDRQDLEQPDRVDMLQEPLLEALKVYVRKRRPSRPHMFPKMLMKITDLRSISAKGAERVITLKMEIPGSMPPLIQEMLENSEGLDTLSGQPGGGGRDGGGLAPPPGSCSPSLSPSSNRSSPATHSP
Sequence of human Thyroid Receptor alpha (THRa1), THRA (gene 7067) (P10827 whole entry, looked up, the tested form may be a part): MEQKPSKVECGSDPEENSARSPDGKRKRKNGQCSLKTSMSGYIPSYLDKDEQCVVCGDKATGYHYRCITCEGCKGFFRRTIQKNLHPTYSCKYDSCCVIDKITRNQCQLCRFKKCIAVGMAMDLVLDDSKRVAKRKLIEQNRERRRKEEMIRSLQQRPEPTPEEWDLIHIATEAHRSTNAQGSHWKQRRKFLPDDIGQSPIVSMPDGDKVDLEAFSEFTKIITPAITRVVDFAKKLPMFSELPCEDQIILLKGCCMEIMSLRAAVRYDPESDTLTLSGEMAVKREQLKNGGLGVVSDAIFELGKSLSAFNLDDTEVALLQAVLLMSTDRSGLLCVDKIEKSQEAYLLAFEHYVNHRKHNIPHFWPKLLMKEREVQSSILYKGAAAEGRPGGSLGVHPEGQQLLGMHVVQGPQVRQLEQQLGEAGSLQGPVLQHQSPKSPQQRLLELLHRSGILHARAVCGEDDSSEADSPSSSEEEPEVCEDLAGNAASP

O=C(O)C(F)(F)C(F)(F)C(F)(F)C(F)(F)C(F)(F)C(F)(F)C(F)(F)F
active: [1] 1.51 µM | [11] 57 µM and 37.4 µM and 56.2 µM
inactive: [1] | [2] | [3] | [4] | [5] | [6] | [7] | [8] | [9] | [10] | [11] | [12] | [13] | [14]

CC(C)(C)C(O)/C(=C\c1ccc(Cl)cc1Cl)n1cncn1 (stereo not given)
active: [1] 29.4 µM | [2] 25.3 µM | [3] 30.4 µM | [6] 26.3 µM | [12] 24 µM | [13] 32.9 µM | [14] 31.6 µM
inactive: [4] | [5] | [15] | [16] | [7] | [10] | [17]

CCS(=O)(=O)c1cccnc1S(=O)(=O)NC(=O)Nc1nc(OC)cc(OC)n1
not listed: [15] | [19] | [20]
inactive: all other assays above

CNC(=O)Oc1cccc(N=CN(C)C)c1
active: [2] 29 µM | [12] 20 µM | [14] 18.2 µM
not listed: [9] | [19] | [20]
inactive: all other assays above

CNC(=O)CSP(=S)(OC)OC
not listed: [10] | [11] | [15] | [17] | [18] | [19] | [20]
inactive: all other assays above

CC(C)N(C(=O)COc1nnc(C(F)(F)F)s1)c1ccc(F)cc1
active: [16] 14.3 µM | [7] 10.7 µM | [20] 22.4 µM
not listed: [8] | [9] | [15] | [17] | [18]
inactive: all other assays above

COP(=O)(OC)OC=C(Cl)Cl
inactive: [1] | [2] | [3] | [4] | [5] | [16] | [7] | [13]
active: [6] 17.6 µM | [14] 20 µM

ClC1C(Cl)C(Cl)C(Cl)C(Cl)C1Cl (stereo not given)
active: [1] 28.4 µM | [2] 30.1 µM | [3] 32.5 µM | [5] 28 µM | [18] 20.6 µM and 6.26 µM and 37.2 µM | [6] 29.2 µM and 28 µM | [11] 31.1 µM and 26.2 µM | [12] 20 µM and 25.7 µM and 5.22 µM | [14] 28.2 µM and 25.3 µM
inactive: [1] | [2] | [3] | [4] | [5] | [15] | [18] | [6] | [16] | [8] | [10] | [11] | [17] | [12] | [13] | [14]

CCOC1Oc2ccc(OS(C)(=O)=O)cc2C1(C)C (stereo not given)
active: [7] 29.6 µM | [14] 23 µM
not listed: [8] | [19] | [20]
inactive: all other assays above

COC(=O)c1ccccc1S(=O)(=O)NC(=O)N(C)c1nc(C)nc(OC)n1
not listed: [8] | [9] | [11] | [15] | [18]
inactive: all other assays above

CCC(C)(NC(=O)c1cc(Cl)c(C)c(Cl)c1)C(=O)CCl (stereo not given)
active: [1] 14.4 µM | [2] 9.51 µM | [3] 9.74 µM | [5] 26.6 µM | [6] 5.47 µM | [16] 0.878 µM | [12] 8.28 µM | [13] 33.8 µM | [14] 3.57 µM
inactive: [4] | [15] | [7] | [8] | [9] | [10] | [11] | [17]

Clc1ccccc1-c1nnc(-c2ccccc2Cl)nn1
active: [6] 11.7 µM | [16] 64.7 µM
not listed: [8] | [9] | [15] | [19] | [20]
inactive: all other assays above

Reference: PubChem BioAssay (EPA / NIEHS)
